This is part of a sample that, as a whole, favours compounds with a hit. Of some 79,000 tested, about 15% had one in any assay. Cut-off read from the data, not from the text of the source: active = growth inhibition above about 70%; inactive = the rest.
Assays:
[1] = NCI Yeast Anticancer Drug Screen. Data for the rad50 strain (AID 155);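 note: 0% = growth of vehicle-only cultures of the same strain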; details: S. cerevisiae rad50 strain growth inhibition; at 50.0 µM; hits give high values
Method in brief: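 A DNA repair-deficient yeast mutant serves as the test organism; compound-induced growth inhibition is calculated against vehicle-treated cells.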

[2] = NCI Yeast Anticancer Drug Screen. Data for the mec2-1 strain (AID 157); details: S. cerevisiae mec2-1 strain, at 50.0 µM, hits give high values
Method in brief: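 Strain: mec2-1 (DNA repair/cell cycle alteration). Compound exposure, then growth measured; inhibition expressed relative to vehicle.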

[3] = NCI Yeast Anticancer Drug Screen. Data for the sgs1 mgt1 strain (AID 161);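 note: 0% = growth of cultures given vehicle only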; details: S. cerevisiae sgs1 mgt1 strain, at 50.0 µM, hits give high values
Method in brief: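 Mutant yeast exposed to compound; growth scored against vehicle-only wells.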

[4] = NCI Yeast Anticancer Drug Screen. Data for the cln2 rad14 strain (AID 165);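 note: 0% = growth equal to vehicle treated cultures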; details: S. cerevisiae cln2 rad14 strain, at 50.0 µM, hits give high values
Method in brief: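 Compounds are applied to the cln2 rad14 yeast strain, and growth is then compared with that of vehicle-treated cultures to give inhibition.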

[5] = NCI Yeast Anticancer Drug Screen. Data for the bub3 strain (AID 167); details: S. cerevisiae bub3 mutant strain, at 50.0 µM, hits give high values
Method in brief: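 Inhibition values come from growth of compound-treated mutant yeast normalised to vehicle-treated controls.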

[6] = NCI Yeast Anticancer Drug Screen. Data for the mlh1 rad18 strain (AID 175); details: S. cerevisiae mlh1 rad18 strain growth inhibition; at 50.0 µM; hits give high values
Method in brief: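 Read-out is yeast growth inhibition, calculated against vehicle-only controls. The compound was applied to a strain engineered with DNA damage repair alterations.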

Measured: growth inhibition

Nc1c(Cl)ncnc1NCCCCCO
inactive: [1] -5.35% | [2] -4% | [3] -8.75% | [4] -23.7% | [5] -6.95% | [6] -1.95%

CCOC(=O)c1nc2ccccc2nc1Nc1ccc(F)cc1
inactive: [1] -2.35% | [2] -7.5% | [3] 1.75% | [4] 1.05% | [5] -21.1% | [6] -38%

CN(C)c1ccc(/C=C2\CCc3ccccc3C2=O)cc1Br
inactive: [1] 5.6% | [2] -12.1% | [3] -13.9% | [4] -9.05% | [5] 3.95% | [6] -26.6%

CCCCN(CCCC)CCC(O)c1cc(-c2ccc(C(F)(F)F)cc2)nc(-c2ccc(C(F)(F)F)cc2)c1 (configuration not stated)
inactive: [1] 24.3% | [2] -4.9% | [3] -37.6% | [4] -8.7% | [5] -55.6% | [6] -41.2%

CN1C(=O)N(C)C2=NC(=O)N(C)C2(C(Cl)(Cl)Cl)C1=O (configuration not stated)
inactive: [1] 45.3% | [2] 32.2% | [3] 47.4% | [4] 24.6% | [5] 21.6% | [6] 58%

O=C1C=CC(=NCl)C=C1
inactive: [1] -18.6% | [2] -24.9% | [3] 4.35% | [4] -21.9% | [5] 1.15% | [6] 10.6%

Cc1cccc(C)c1NC(=O)C1=NC(=S)NC(c2ccccc2)C1c1nc2ccccc2s1 (configuration not stated)
inactive: [1] -5.7% | [2] -19% | [3] -15.4% | [4] 10.2% | [5] -0.85% | [6] -1.1%

CC(=O)/C(=N/O)C(C)C
inactive: [1] 4.6% | [2] -3.5% | [3] 6.35% | [4] -0.35% | [5] -0.45% | [6] 2.8%

CC(=O)OCC1OC(n2c(=S)n(-c3ccc([N+](=O)[O-])cc3)c(=O)c3ccccc32)C(OC(C)=O)C(OC(C)=O)C1OC(C)=O (configuration not stated)
inactive: [1] -6.3% | [2] 19.1% | [3] -9.55% | [4] 19% | [5] 11.8% | [6] 9.1%

C/C(N=NS(=O)(=O)c1ccc(C)cc1)=C1\C=CC=CN1O
inactive: [1] -15.9% | [2] -14.7% | [3] -6.9% | [4] -1% | [5] -2.85% | [6] -11.9%

Cn1c(=O)c2c(ncn2CCSS(=O)(=O)O)n(C)c1=O
inactive: [1] -20.7% | [2] -17.1% | [3] 12.2% | [4] -11.9% | [5] -12% | [6] -28.9%

C=Cc1c(C)c(C)c(C=C)c(C)c1C
inactive: [1] -3.85% | [2] 6.65% | [3] -8.2% | [4] 4.75% | [5] -10.2% | [6] -17.3%

CC1c2ccc3ccccc3c2C(=O)c2cccc(Cl)c21 (configuration not stated)
inactive: [1] 0.45% | [2] 31.9% | [3] 14.7% | [4] -42.6% | [5] -5.65% | [6] -1.65%

Cc1c2c(=O)oc3ccc(Cl)cc3c2nn1-c1ccccc1
inactive: [1] -13.9% | [2] -9.4% | [3] -11.8% | [4] -7.8% | [5] -25.7% | [6] -9.65%

CCOC(=O)C(CCSC)(CCSC)C(=O)OCC
inactive: [1] -41.4% | [2] -56.7% | [3] -31.7% | [4] 11.8% | [5] 20.4% | [6] -13.1%

CN1c2ccccc2Sc2cc(/C=C3/SC(=S)NC3=O)ccc21
inactive: [1] 1.95% | [2] 4.6% | [3] 3.55% | [4] -19.8% | [5] 38.8% | [6] 0.15%

CC1(C)OC(=O)C(=Cc2ccc(-c3ccccc3[N+](=O)[O-])o2)C(=O)O1
inactive: [1] 3.05% | [2] 6.25% | [3] 31% | [4] 23.6% | [5] 29.5% | [6] 26.6%

NN1C(=O)Cc2ccc(Cl)cc21
inactive: [1] 9.1% | [2] -0.7% | [3] -2.9% | [4] -33.5% | [5] -3.15% | [6] 2.1%

CCOC(=O)/C(C#N)=C/c1cccc(Cl)c1
inactive: [1] 28.6% | [2] 30% | [3] 38.9% | [4] 13.3% | [5] 13.4% | [6] 44%

CSc1ccc(NC(=O)CCc2ccccc2)cc1
inactive: [1] 7.7% | [2] 6.45% | [3] 13.2% | [4] -4% | [5] 41.5% | [6] 24.1%

Cc1ccc(P(=S)(c2ccc(C)c3ccccc23)c2ccc(C)c3ccccc23)c2ccccc12
inactive: [1] -8.1% | [2] -6.3% | [3] -3.4% | [4] -8.7% | [5] 0.1% | [6] -4.9%

CC(C)CSc1nc2ccc(N=Cc3ccccc3O)cc2s1
inactive: [1] -29.4% | [2] -5.5% | [3] -11.3% | [4] -13% | [5] 8.75% | [6] -17.3%

Nc1ccc(S(=O)(=O)NNc2nc(N3CCCCC3)nc(N3CCCCC3)n2)cc1
inactive: [1] -1.3% | [2] 1.95% | [3] 10.2% | [4] 7.9% | [5] -11.7% | [6] -5%

NC1=Nc2ccccc2Sc2nnc(-c3ccc(Cl)cc3)n21
inactive: [1] 1.75% | [2] -3.25% | [3] -11.8% | [4] -3.3% | [5] -15.2% | [6] 4.6%

COc1cc(C(C)S(=O)(=O)O)ccc1O (configuration not stated)
inactive: [1] -19.6% | [2] 1.7% | [3] 8.45% | [4] -12.6% | [5] 4.9% | [6] -5.55%

CC(C)(C)C1CCC(C(=O)O)CC1 (configuration not stated)
inactive: [1] 24.4% | [2] -3.05% | [3] 19.8% | [4] 10.6% | [5] 5.6% | [6] 24.9%

CC(/C=N/N(C)C)=N\N(C)C
inactive: [1] -3.75% | [2] 5.3% | [3] -5.65% | [4] -60.4% | [5] 32.2% | [6] -21.4%

COc1cc2ccc(/C=C/C(=O)c3ccc4c(c3)OCO4)cc2cc1OC
inactive: [1] -7.3% | [2] -3.75% | [3] 3.25% | [4] 22.4% | [5] 6.4% | [6] -4.65%

COc1c(Cl)c(Cl)c2ncc(Cl)cc2c1Cl
inactive: [1] -3.7% | [2] -3.3% | [3] -3.5% | [4] -29.1% | [5] 14.8% | [6] -14.9%

Cc1ccc(N)c(C(=O)Nc2ccc(Br)cc2)c1
inactive: [1] -19.6% | [2] -18.6% | [3] -10.1% | [4] -8.85% | [5] -17.6% | [6] -16.6%

Cc1c(O)cc(O)c(C=O)c1C
inactive: [1] 6.05% | [2] -4.2% | [3] 16.1% | [4] 4.5% | [5] -2.45% | [6] 3.1%

CCCCCCCCCCCC(=O)OC(C)CO (configuration not stated)
inactive: [1] -3.9% | [2] -10.9% | [3] -3.7% | [4] -32.9% | [5] -1.45% | [6] 17.1%

O=C(/C=C/c1ccc(O)cc1)NCCc1c[nH]c2ccc(O)cc12
inactive: [1] 0.75% | [2] -10% | [3] 10% | [4] 8.35% | [5] -3.7% | [6] 7.75%

CC1CC(C)CN(S(=O)(=O)c2cc(Cl)c(Oc3ccc([N+](=O)[O-])cc3Cl)c(Cl)c2)C1 (configuration not stated)
inactive: [1] 7.8% | [2] -28.3% | [3] 3.75% | [4] 34.4% | [5] -11.3% | [6] -2.45%

CC1(C)SCCNC1=O
inactive: [1] 3.35% | [2] 8.45% | [3] 8.8% | [4] 11.8% | [5] 15.8% | [6] 4.75%

O=C(Oc1ccc2c(c1)CCN2C(=O)c1cc2c(cc1[N+](=O)[O-])OCO2)c1ccc2c(c1)OCO2
inactive: [1] 17.4% | [2] 7.2% | [3] -2.3% | [4] 5.7% | [5] -4.8% | [6] 11.2%

Cc1c(O)cccc1C(=O)C[n+]1ccccc1
inactive: [1] 3.85% | [2] -8% | [3] 10.8% | [4] -24.9% | [5] -6.9% | [6] 1.25%

CCOC(=O)/C(C#N)=C(O)\C(=C\c1ccc(Cl)cc1)NC(=O)c1ccc(NC(C)=O)cc1
inactive: [1] 8.9% | [2] -0.3% | [3] -17.4% | [4] 9.2% | [5] -8.1% | [6] 5.65%

CCOC(=O)C[n+]1ccc(C(=O)OCC)cc1
inactive: [1] -7.1% | [2] -15.2% | [3] 0.05% | [4] 2.3% | [5] 11.1% | [6] 3.5%

COC(=O)c1ccc(N(C)CC/C(CNc2nc(N)[nH]c(=O)c2[N+](=O)[O-])=N\NC(N)=O)cc1
inactive: [1] 9.35% | [2] 10.6% | [3] -2.4% | [4] 6.25% | [5] -7.55% | [6] -4.15%

C[N+]1(CCc2ccccc2)CCOCC1
inactive: [1] -13.6% | [2] 3.9% | [3] 0.8% | [4] -38% | [5] 1.5% | [6] 2.8%

O=C(NNC(=O)c1ccc2ccccc2c1)c1cccc(Br)c1
inactive: [1] -21.1% | [2] -20.6% | [3] -6.55% | [4] 10.1% | [5] -5.6% | [6] -7.95%
